Read-out in test [1]: Interferon-gamma inducible Protein 10 (IP10), CXCL10 (gene 3627)
The test can be described thus: BSK_hDFCGF_IP10: BioMAP Diversity Plus: hDFCGF Assay for Interferon-gamma inducible Protein 10 (IP10) Biomarker Activity (AID 2283053). Conditions: primary human foreskin fibroblasts; actives raise or lower the signal. A digest of the protocol: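 Primary foreskin fibroblasts, human; 24 h compound exposure; IP-10 by ELISA; bidirectional fit vs DMSO.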

Read-out in test [2]: Urokinase-type plasminogen activator receptor (uPAR), PLAUR (gene 5329)
The test can be described thus: BSK_CASM3C_uPAR: BioMAP Diversity Plus: CASM3C Assay for Urokinase-type plasminogen activator receptor (uPAR) Biomarker Activity (AID 2283054).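 Further: cell-surface uPAR protein level quantified by ELISA.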 Conditions: primary human coronary artery smooth muscle cells; actives raise or lower the signal.

Read-out in test [3]: Vascular cell adhesion molecule 1 (VCAM1), VCAM1 (gene 7412)
In words: BSK_CASM3C_VCAM1: BioMAP Diversity Plus: CASM3C Assay for Vascular cell adhesion molecule 1 (VCAM1) Biomarker Activity (AID 2283055).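 Further: VCAM-1 protein level quantified by ELISA on the cells.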 Conditions: primary human coronary artery smooth muscle cells; actives raise or lower the signal.

Read-out in test [4]: Epidermal growth factor receptor (EGFR), EGFR (gene 1956)
The test can be described thus: BSK_hDFCGF_EGFR: BioMAP Diversity Plus: hDFCGF Assay for Epidermal growth factor receptor (EGFR) Biomarker Activity (AID 2283057). Conditions: primary human foreskin fibroblasts; actives raise or lower the signal. A digest of the protocol: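 hDFCGF system, primary human foreskin fibroblasts; compound 24 h; EGFR measured by ELISA; DMSO = negative control/baseline; bidirectional fitting.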

Read-out in test [5]: Interleukin-8 (IL8), CXCL8 (gene 3576)
The test can be described thus: BSK_hDFCGF_IL8: BioMAP Diversity Plus: hDFCGF Assay for Interleukin-8 (IL8) Biomarker Activity (AID 2283058). The note with it: primary human foreskin fibroblasts; actives raise or lower the signal. In outline:
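Primary human foreskin fibroblasts (hDFCGF system) dosed with chemical; IL-8 measured by ELISA 24 hours later. Bidirectional curve fitting relative to DMSO baseline; cytotoxicity tracked in parallel cultures by SRB total protein staining.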

Test [6] can be described thus: BSK_hDFCGF_Proliferation: Cell Proliferation Assessment in the BioMAP Diversity Plus: hDFCGF Assay (AID 2283059).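 Further: curves fitted for both rise and fall of signal versus DMSO baseline.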 Conditions: primary human foreskin fibroblasts. A digest of the protocol:
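Primary human foreskin fibroblasts, sub-confluent; […]; 10% TCA fix, 0.1% SRB stain, A560 total protein. Gain/loss fitted bidirectionally vs DMSO control.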

Read-out in test [7]: Macrophage colony-stimulating factor (MCSF), CSF1 (gene 1435)
In words: BSK_hDFCGF_MCSF: BioMAP Diversity Plus: hDFCGF Assay for Macrophage colony-stimulating factor (MCSF) Biomarker Activity (AID 2283060). Conditions: primary human foreskin fibroblasts; actives raise or lower the signal. A digest of the protocol: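 Human foreskin fibroblast primary cultures; M-CSF measured by ELISA 24 hours after chemical dosing. Bidirectional fitting relative to DMSO, with overt cytotoxicity tracked by parallel SRB total-protein staining (0.1% SRB, 10% TCA fixation, 560 nm).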

Test [8] can be described thus: BSK_hDFCGF_SRB: Viability Assessment in the BioMAP Diversity Plus: hDFCGF Assay (AID 2283061).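 Further: cells exposed to compound for 24 h before the read.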 The note with it: primary human foreskin fibroblasts. In outline:
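Human foreskin fibroblasts in 96-well plates were treated 24 h. Total protein was measured by 0.1% SRB staining after 10% TCA fixation, read at 560 nm. Data were fitted bidirectionally against DMSO.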

Read-out in test [9]: TIMP metallopeptidase inhibitor 1 (TIMP1), TIMP1 (gene 7076)
In words: BSK_hDFCGF_TIMP1: BioMAP Diversity Plus: hDFCGF Assay for TIMP metallopeptidase inhibitor 1 (TIMP1) Biomarker Activity (AID 2283062). Conditions: primary human foreskin fibroblasts; actives raise or lower the signal. In outline: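 Human foreskin fibroblast primary cultures dosed for 24 h; secreted/surface TIMP-1 quantified by ELISA. Bidirectional curve fitting against DMSO baseline; cytotoxicity tracked in parallel cultures by SRB total-protein staining.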

Read-out in test [10]: Monokine induced gamma interferon (MIG), CXCL9 (gene 4283)
In words: BSK_hDFCGF_MIG: BioMAP Diversity Plus: hDFCGF Assay for Monokine induced gamma interferon (MIG) Biomarker Activity (AID 2283063). The note with it: primary human foreskin fibroblasts; actives raise or lower the signal. A digest of the protocol:
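MIG/CXCL9 measured by ELISA 24 h after dosing primary human skin fibroblasts. Activity fitted in both directions against DMSO controls. Cytotoxicity was checked in parallel cultures by SRB staining read at 560 nm.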

Read-out in test [11]: Vascular cell adhesion molecule 1 (VCAM1), VCAM1 (gene 7412)
In words: BSK_hDFCGF_VCAM1: BioMAP Diversity Plus: hDFCGF Assay for Vascular cell adhesion molecule 1 (VCAM1) Biomarker Activity (AID 2283065).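 On AC50: VCAM-1 protein level quantified by ELISA after 24 h chemical exposure.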 Conditions: primary human foreskin fibroblasts; actives raise or lower the signal. In outline:
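Human foreskin fibroblast primary cells dosed with chemical, VCAM-1 measured by ELISA at 24 h. Bidirectional curve fitting relative to DMSO as negative control/baseline.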

Read-out in test [12]: Plasminogen activator inhibitor-1 (PAI1), SERPINE1 (gene 5054)
In words: BSK_hDFCGF_PAI1: BioMAP Diversity Plus: hDFCGF Assay for Plasminogen activator inhibitor-1 (PAI1) Biomarker Activity (AID 2283066). Conditions: primary human foreskin fibroblasts; actives raise or lower the signal. In outline: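 Primary dermal fibroblasts (human foreskin), hDFCGF system; compound 24 h; PAI-1 by ELISA; bidirectional fit vs DMSO control.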

Read-out in test [13]: Intercellular Adhesion Molecule 1 (ICAM1), ICAM1 (gene 3383)
In words: BSK_KF3CT_ICAM1: BioMAP Diversity Plus: KF3CT Assay for Intercellular Adhesion Molecule 1 (ICAM1) Biomarker Activity (AID 2283067). The note with it: primary human keratinocytes with fibroblasts; actives raise or lower the signal. In outline:
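Human keratinocyte–foreskin fibroblast co-culture was treated for 24 h. Cell-surface ICAM-1 was quantified by ELISA, fitted bidirectionally relative to DMSO. Cytotoxicity was checked in parallel cultures by SRB total-protein staining.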

Test [14] in a line: BSK_KF3CT_SRB: Viability Assessment in the BioMAP Diversity Plus: KF3CT Assay (AID 2283069).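 Further: total protein by sulforhodamine B staining as a cytotoxicity measure; read 24 h after compound addition.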 Conditions: primary human keratinocytes with fibroblasts. A digest of the protocol: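 Human primary keratinocyte plus foreskin fibroblast co-culture exposed to chemicals for 24 h. Total protein measured by 0.1% sulforhodamine B staining after 10% TCA fixation, read at 560 nm; bidirectional fitting versus DMSO baseline.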

Read-out in test [15]: Interleukin-1 alpha (IL1a), IL1A (gene 3552)
The test can be described thus: BSK_KF3CT_IL1a: BioMAP Diversity Plus: KF3CT Assay for Interleukin-1 alpha (IL1a) Biomarker Activity (AID 2283070). Conditions: primary human keratinocytes with fibroblasts; actives raise or lower the signal. In outline: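 Human keratinocyte plus foreskin fibroblast primary co-culture, sampled 24 h after chemical dosing. IL-1a measured by ELISA; responses fitted bidirectionally against DMSO baseline (negative control), so gain or loss of signal both count.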

Read-out in test [16]: TIMP metallopeptidase inhibitor 2 (TIMP2), TIMP2 (gene 7077)
The test can be described thus: BSK_KF3CT_TIMP2: BioMAP Diversity Plus: KF3CT Assay for TIMP metallopeptidase inhibitor 2 (TIMP2) Biomarker Activity (AID 2283071). Conditions: primary human keratinocytes with fibroblasts; actives raise or lower the signal. A digest of the protocol: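 Cells: human keratinocytes co-cultured with foreskin fibroblasts. Treat with chemical, 24 h. Measure TIMP-2 by ELISA; fit curves bidirectionally vs DMSO baseline.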

Read-out in test [17]: Transforming growth factor beta 1 (TGFb1), TGFB1 (gene 7040)
The test can be described thus: BSK_KF3CT_TGFb1: BioMAP Diversity Plus: KF3CT Assay for Transforming growth factor beta 1 (TGFb1) Biomarker Activity (AID 2283072). Conditions: primary human keratinocytes with fibroblasts; actives raise or lower the signal. In outline: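 Primary human skin cells (keratinocytes, foreskin fibroblasts) were co-cultured, exposed to test chemical and sampled at 24 h. TGF-b1 levels were measured by ELISA and fitted bidirectionally relative to DMSO.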

Read-out in test [18]: Matrix Metallopeptidase 1 (MMP1), MMP1 (gene 4312)
The test can be described thus: BSK_hDFCGF_MMP1: BioMAP Diversity Plus: hDFCGF Assay for Matrix Metallopeptidase 1 (MMP1) Biomarker Activity (AID 2283064). Conditions: primary human foreskin fibroblasts; actives raise or lower the signal. In outline:
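Primary human foreskin fibroblasts in the hDFCGF system were dosed with test chemical, and MMP1 was measured by ELISA 24 h later. Values come from bidirectional curve fitting against the DMSO baseline.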

Read-out in test [19]: Interferon-gamma inducible Protein 10 (IP10), CXCL10 (gene 3627)
The test can be described thus: BSK_KF3CT_IP10: BioMAP Diversity Plus: KF3CT Assay for Interferon-gamma inducible Protein 10 (IP10) Biomarker Activity (AID 2283068). Conditions: primary human keratinocytes with fibroblasts; actives raise or lower the signal. In outline:
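In a primary skin co-culture of keratinocytes and fibroblasts, IP-10 is quantified by ELISA at 24 h after dosing. SRB staining of parallel wells monitors overt toxicity. Curves are fitted both directions against DMSO.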

Active and inactive are the calls of the source. How the source made its calls: active means hit-call score of the fitted dose curve at least 0.9, where 1 is the maximum; inactive means score below 0.9.

As usually defined, the AC50 is the concentration at which the activity in the assay is half-maximal. `CC1=C(/C=C/C(C)=C/C=C/C(C)=C/C(=O)O)C(C)(C)CCC1`: the AC50 in test [1] is 30.2 µM (active); in test [3], 20 µM (active); in test [5] it was 38.9 µM (active); in test [6], 7.76 µM (active); in test [7], 25.2 µM (active); in [8], 34.5 µM (active). Further, the concentration at half-maximal activity (AC50) in test [9] was 31.2 µM (active); in test [10], 31.8 µM (active); in test [11], 18.5 µM (active); in test [12], 20 µM (active); in test [13], 30.6 µM (active); in [14] it was 32.8 µM (active). Further, the AC50 in test [15] was 33.6 µM (active); in [16], 32.3 µM (active); in [17], 30.1 µM (active). The outcome in [2] and in test [4] was inactive.
In the case of `CCc1nn(C2CCCCC2)c2cc(C3(C#N)CCC(C(=O)O)CC3)ccc12` (stereo not given), the half-maximal activity concentration (AC50) was 4.83 µM (active) in test [1]; 1.03 µM (active) in test [2]; 5.03 µM (active) in [3]; 1.26 µM (active) in [4]; 4.27 µM (active) in [6]; 5.16 µM (active) in test [7]. The AC50 in [8] is 4.51 µM (active); in test [10] it was 20 µM (active); in [18] it was 8.18 µM (active); in test [11] it was 7.89 µM (active); in test [12], 5.35 µM (active); in [19], 28.1 µM (active). Moreover, the concentration at half-maximal activity (AC50) in [16] was 11.5 µM (active). In addition, the result in test [5], in test [13], in test [14], in test [15] and in test [17] was inactive.
`CC(C)(C)c1cccc(C(C)(C)C)c1O`: the AC50 in test [1] is 37.8 µM (active); in [5], 36.8 µM (active); in test [6], 35 µM (active); in test [7], 31 µM (active); in test [8], 35.7 µM (active); in test [10], 34.9 µM (active). In addition, the AC50 in test [18] was 35.9 µM (active); in test [11], 35.5 µM (active); in [12], 36.6 µM (active); in [13], 37.9 µM (active); in [14], 33.8 µM (active); in [15], 31 µM (active). For the same molecule, the results for the AC50 in test [16] and in test [17] were 37.1 µM (active) and 36.1 µM (active), respectively. For the same molecule, the outcome in test [2], in test [3] and in test [4] was inactive.
Consider `CC(C)(C)c1ccc(O)c(C(C)(C)C)c1`, for which the AC50 in [1] was 10.1 µM (active); in [2], 7.58 µM (active); in [3], 29.1 µM (active); in [4], 13.2 µM (active); in test [5] it was 12.5 µM (active); in test [6], 11.4 µM (active). For the same molecule, the AC50 in test [7] is 8.8 µM (active); in test [8], 11.9 µM (active); in test [9], 11.5 µM (active); in test [10], 11.7 µM (active); in test [18], 11.3 µM (active); in [11] it was 9.1 µM (active). Further, the half-maximal activity concentration (AC50) was 10.3 µM (active) in test [12]; 14.6 µM (active) in [13]; 14.2 µM (active) in [19]; 8.27 µM (active) in test [14]; 9.23 µM (active) in [15]; 12 µM (active) in test [16]. For the same molecule, the AC50 in [17] is 8.63 µM (active).
Take `CCCCCCCCCCCCCC[N+](C)(C)C`: the half-maximal activity concentration (AC50) was 5.92 µM (active) in test [1]; 5.05 µM (active) in [2]; 9.9 µM (active) in test [3]; 4.98 µM (active) in [4]; 14.1 µM (active) in test [5]; 1.05 µM (active) in [6]. Moreover, the AC50 in test [7] was 2.81 µM (active); in [8] it was 5.22 µM (active); in test [10], 7.37 µM (active); in test [18] it was 9.7 µM (active); in test [11], 4.06 µM (active); in test [12], 2.85 µM (active). Also, the AC50 in test [13] was 12.8 µM (active); in test [14] it was 5.24 µM (active); in test [15], 3.96 µM (active); in [16] it was 5.45 µM (active); in [17], 0.925 µM (active).
With `O=C(OCCOCCOC(=O)c1ccccc1)c1ccccc1`, the outcome in test [1], in test [2], in [3], in test [4], in test [5] and in test [6] was inactive. The outcome in test [7], in [8], in test [10], in test [18], in test [11] and in [12] was inactive. The outcome in test [13], in [14], in test [15], in [16] and in [17] was inactive.

Source of the values: PubChem BioAssay (EPA / NIEHS).
